RECQ1 inh-1 – RECQ1 (human) helicase inhibition | P46063 | RECQ1 DNA unwinding, red fluorescence kinetic read | Potency, µM (series often up to 57.3 µM), without a hit: top-dose activity, negative = inhibition, hits mostly inhibitors | 0.54% of 240,000 active | AID 2549;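 also: plate controls were vehicle for no effect and no enzyme for full effect; nearly all actives have a fitted effect of over 30% in size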
Target sequence (P46063 whole entry, looked up): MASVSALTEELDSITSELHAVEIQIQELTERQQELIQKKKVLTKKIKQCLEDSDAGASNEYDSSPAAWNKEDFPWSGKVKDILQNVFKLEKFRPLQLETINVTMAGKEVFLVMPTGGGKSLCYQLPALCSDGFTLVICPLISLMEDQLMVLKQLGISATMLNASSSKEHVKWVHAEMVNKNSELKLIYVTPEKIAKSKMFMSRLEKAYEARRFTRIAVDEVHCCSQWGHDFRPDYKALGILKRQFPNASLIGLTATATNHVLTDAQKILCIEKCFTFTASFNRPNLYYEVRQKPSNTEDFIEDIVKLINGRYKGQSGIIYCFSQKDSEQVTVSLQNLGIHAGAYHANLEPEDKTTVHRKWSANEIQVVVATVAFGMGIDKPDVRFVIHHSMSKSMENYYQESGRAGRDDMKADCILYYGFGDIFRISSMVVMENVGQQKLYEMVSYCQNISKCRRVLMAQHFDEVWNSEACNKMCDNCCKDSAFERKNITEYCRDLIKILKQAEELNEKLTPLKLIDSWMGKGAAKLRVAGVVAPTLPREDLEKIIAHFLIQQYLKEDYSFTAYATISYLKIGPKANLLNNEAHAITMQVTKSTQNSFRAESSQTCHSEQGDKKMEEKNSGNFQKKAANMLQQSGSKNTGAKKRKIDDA
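RECQ1T1 50 nM; forked duplex (20 bp + 30-nt ss tails) 200 nM, ATP 2 mM final; pH 8.0, 2 mM MgCl2, 2.5 ug/ml poly(dI-dC); 15 min compound preincubation; discontinuous kinetic read over 2 h at RT.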
BLM inh – inhibitors of human Bloom syndrome helicase BLM; recombinant BLM DNA unwinding, fluorescence dequenching; Potency, µM (top dose mostly 56.1 µM), for inactives: top-dose activity change, negative = inhibition, actives largely listed as inhibitors; 0.2% of 350,000 active;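 also: plate controls were vehicle for no effect and no enzyme for full effect; nearly all actives have a fitted effect of over 35% in size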
APEX1 inh – APE1 (human) endonuclease inhibition; P27695; recombinant APE1, TAMRA/BHQ-2 abasic DNA cleavage fluorescence; Potency, µM (highest dose often 65.8 µM), without a hit: at the top dose activity change, negative = inhibition, most hits filed as inhibitors; 0.35% of 350,000 active; AID 2517;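 also: plate controls were vehicle for no effect and reference inhibitor for full effect; nearly all actives have a fitted effect of over 55% in size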
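Step 1: APE1 (0.75 nM) with compound, 15 min RT. Step 2: add 50 nM fluorophore/quencher THF duplex. Step 3: three fluorescence reads 60 s apart (525/598 nm); read 3 minus read 1 = reaction progress.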
RGS12 GoLoco inh – inhibitors of human Gai1-RGS12 GoLoco interaction (red fluorophore); 0.44% of 230,000 active; Gai1:RGS12 GoLoco peptide FP, rhodamine, 10 min; P63096; Potency, µM (titrated, usually from 61.6 µM), inactives show at the highest dose activity, negative = inhibition, most hits filed as inhibitors; active = well fitted inhibition curve with a large enough effect, not every such curve was filed as active; inactive = no such curve, though single readings can be large or run the other way; also: nearly all actives have a fitted effect of over 30% in size
TRb SRC2 PPI – TRbeta-SRC2 interaction inhibition | P10828 | TRbeta-SRC2 peptide binding, fluorescence polarization; receptor liganded with 1 µM T3 | Potency, µM (highest dose often 106 µM), for the others: at the top dose activity change, negative = inhibition, most hits filed as inhibitors | 0.065% of 280,000 active | AID 1469;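 also: plate controls were bound peptide for no effect and peptide without receptor for full effect; nearly all actives have a fitted effect of over 50% in size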
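Compounds were added to 0.6 uM TRb ligand-binding domain and 20 nM Texas Red-labeled SRC2 peptide in Tris buffer containing 1 uM T3, incubated 5 hr at ambient temperature, then read by fluorescence polarization.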
TexasRed fluor – alters Texas Red total fluorescence, flagging assay interference. TRb/SRC2 Texas Red total fluorescence interference. Potency, µM (top dose mostly 106 µM), inactives show at the highest dose fluorescence change, negative = quenching. 0.29% of 280,000 active. AID 1479; active = well fitted curve in either direction with a large enough effect; inconclusive = small, poorly fitted or top-dose-only effect
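Flags fluorescent or light-absorbing compounds by total fluorescence, S + 2P, at 555 nm excitation and 632 nm emission. Mixture: 20 nM Texas Red SRC2 peptide, 0.6 uM human TRb LBD, 1 uM T3, 5% DMSO; compound exposure 5 h at ambient temperature.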
RECQ1 conf – confirmation of human RECQ1 helicase inhibitors; shares compounds with RECQ1 inh-1; RECQ1 helicase DNA unwinding, fluorescence; Potency, µM (titrated, usually from 229 µM), for inactives: top-dose activity change, negative = inhibition, most hits filed as inhibitors; 28% of 610 active; AID 2708; also: nearly all actives have a fitted effect of over 45% in size
RECQ1 ADP FP – displaces ADP in a fluorescence polarization counter-screen for RECQ1 hits. shares compounds with RECQ1 inh-1. ADP fluorescence polarization displacement counterscreen. Potency, µM (top dose mostly 228 µM), for inactives: at the top dose activity change, negative = inhibition, most hits filed as inhibitors. 27% of 530 active. AID 2711; also: nearly all actives have a fitted effect of over 45% in size
RECQ1 inh-2 – RECQ1 helicase inhibition confirmed, round 2. shares compounds with RECQ1 inh-1. recombinant RECQ1 DNA unwinding, red fluorescence. 15% of 1,100 active. Potency, µM (highest dose often 119 µM), for the others: at the top dose activity, negative = inhibition, most hits filed as inhibitors; also: nearly all actives have a fitted effect of over 50% in size
Active calls of the source: *; [ ] = another dose, or the depositor's remark. An excerpt weighted towards active compounds, which were near 0.9% of everything screened. Unless noted, calls follow the shape of the dose curve; as a rule, active = well fitted curve in the direction sought with a large enough effect; inconclusive = small, poorly fitted or top-dose-only effect, or another doubt; inactive = no such curve, though single readings can be large; an effect the other way counts as inactive or inconclusive. Unless noted, % is scaled to controls: 0 for no effect and ±100 for the full control effect; potency is read from the fitted curve at half-maximal effect.

What do the screens show for `N=C1/C(=C/c2ccc(-c3cccc(C(=O)O)c3)o2)C(=O)N=C2SC=C(c3ccccc3)N12`?
RECQ1 inh-1: inconclusive; BLM inh: inconclusive; APEX1 inh: inconclusive; RGS12 GoLoco inh: 29%; TRb SRC2 PPI: 18%; TexasRed fluor: inconclusive; RECQ1 inh-2: inconclusive

Results for COCCCN(C(=O)c1cc2c(s1)CCC2)c1c(N)n(Cc2ccccc2)c(=O)[nH]c1=O ?
RECQ1 inh-1: 14µM*; BLM inh: inconclusive; APEX1 inh: inconclusive; RGS12 GoLoco inh: 25%; TRb SRC2 PPI: -5%; TexasRed fluor: -5%; RECQ1 conf: 40µM*; RECQ1 ADP FP: inconclusive; RECQ1 inh-2: inconclusive

What do the screens show for `COC(=O)c1sc2nc(-c3ccco3)ccc2c1N`?
RECQ1 inh-1: -27%; BLM inh: -9%; APEX1 inh: inconclusive; RGS12 GoLoco inh: -20%; TRb SRC2 PPI: -16%; TexasRed fluor: inconclusive

Results for Cc1ccc(-n2c(Cc3cccn3C)nnc2SCC(=O)N2CCc3ccccc32)cc1 ?
RECQ1 inh-1: 0.22µM*; BLM inh: -17%; APEX1 inh: 9%; RGS12 GoLoco inh: 10%; TRb SRC2 PPI: -2%; TexasRed fluor: -3%; RECQ1 conf: 17%[114 µM]; RECQ1 ADP FP: 14%[91.9 µM]; RECQ1 inh-2: -9%

What do the screens show for `CC(C)(C)n1ncc2c(=O)n(Cc3c(Cl)cccc3Cl)cnc21`?
APEX1 inh: -1%

What do the screens show for `O=C(COc1c(Cl)cccc1Cl)NN1C(=O)CSC1=S`?
RECQ1 inh-1: inconclusive; BLM inh: -7%; APEX1 inh: -6%; RGS12 GoLoco inh: 106%; TRb SRC2 PPI: 5%; TexasRed fluor: 4%; RECQ1 inh-2: -10%

How did CCOc1ccc(C(=O)Nc2cc(-c3nc4ccccc4[nH]3)ccc2Cl)cc1[N+](=O)[O-] do in these assays?
RECQ1 inh-1: inconclusive; BLM inh: inconclusive; APEX1 inh: inconclusive; RGS12 GoLoco inh: -12%; TRb SRC2 PPI: inconclusive; TexasRed fluor: inconclusive; RECQ1 inh-2: 56µM*

How did COc1ccc(C(=O)CC(=O)c2ccc(OC)cc2)cc1 do in these assays?
BLM inh: -3%; APEX1 inh: 24%

Results for CC(=O)c1ccc(O[C@@H]2O[C@H](CO)[C@@H](O)[C@H](O)[C@H]2O)cc1 ?
APEX1 inh: 25%

How did O=C(Cn1cc(S(=O)(=O)c2ccccc2)c(=O)c2cc3c(cc21)OCO3)Nc1ccc(Cl)cc1 do in these assays?
BLM inh: -6%; TRb SRC2 PPI: -2%; TexasRed fluor: 0%

How did COc1cc(/C=C/C(=O)Nc2nc3ccc(S(=O)(=O)N(C)C)cc3s2)cc(OC)c1OC do in these assays?
RECQ1 inh-1: 6.3µM*; BLM inh: 5µM*; APEX1 inh: -6%; RGS12 GoLoco inh: 5%; TRb SRC2 PPI: 6%; TexasRed fluor: -2%; RECQ1 inh-2: 2.2µM*

Results for O=C(/C=C/c1ccccc1F)c1ccoc1 ?
RECQ1 inh-1: 0.14µM*; BLM inh: -6%; APEX1 inh: 16%; RGS12 GoLoco inh: 10%; TRb SRC2 PPI: -7%; TexasRed fluor: 1%; RECQ1 conf: -12%[114 µM]; RECQ1 ADP FP: 6%[91.9 µM]; RECQ1 inh-2: -20%

What do the screens show for `Nc1cccc2nsnc12`?
RECQ1 inh-1: -1%; BLM inh: -14%; APEX1 inh: -6%; RGS12 GoLoco inh: 1%; TRb SRC2 PPI: 4%; TexasRed fluor: 1%

What do the screens show for `CCCc1cc(=O)oc2cc(C)c(CN3CCCC3)c(O)c12`?
RECQ1 inh-1: 13µM*; BLM inh: 25µM*; APEX1 inh: inconclusive; RGS12 GoLoco inh: 55%; TRb SRC2 PPI: 4%; TexasRed fluor: -19%; RECQ1 inh-2: inconclusive

How did Cc1ccc(NC(=S)NC(=O)/C=C/c2ccco2)c(O)c1 do in these assays?
RECQ1 inh-1: inconclusive; BLM inh: -14%; APEX1 inh: inconclusive; RGS12 GoLoco inh: 21%; TRb SRC2 PPI: -14%; TexasRed fluor: -9%; RECQ1 inh-2: -23%

How did O=C(N/N=C1/C[C@@H](O)[C@@H](O)[C@@H]2[C@@H]3C(=O)N(c4cccc(Oc5ccccc5)c4)C(=O)[C@H]3CC[C@H]12)OCc1ccccc1 do in these assays?
RECQ1 inh-1: inactive[11.5 µM]; BLM inh: -4%[12.4 µM]; APEX1 inh: 12%[12.4 µM]; TRb SRC2 PPI: 2%[11.2 µM]; TexasRed fluor: -2%[11.2 µM]

Results for Nc1nc(Nc2ccccc2)nc(NCc2ccco2)c1[N+](=O)[O-] ?
RECQ1 inh-1: inconclusive; BLM inh: inconclusive; APEX1 inh: 0%; RGS12 GoLoco inh: -11%; TRb SRC2 PPI: -1%; TexasRed fluor: -3%; RECQ1 inh-2: 79µM*

How did COc1cc(C(=O)Nc2nc3ccc(S(=O)(=O)N4CCOCC4)cc3s2)cc(OC)c1OC do in these assays?
RECQ1 inh-1: inconclusive; BLM inh: -8%; APEX1 inh: 11%; RGS12 GoLoco inh: -4%; TRb SRC2 PPI: -9%; TexasRed fluor: -5%; RECQ1 inh-2: 32µM*

What do the screens show for `O=C(O)CCC(=O)N1N=C(c2ccco2)CC1c1ccco1` (stereo unspecified)?
BLM inh: -5%; APEX1 inh: -29%

How did COc1cc(/C=C2\SC(=S)N(Nc3ccccc3)C2=O)ccc1O do in these assays?
RECQ1 inh-1: -2%; BLM inh: -28%; APEX1 inh: 6%; RGS12 GoLoco inh: 331%; TRb SRC2 PPI: 1%; TexasRed fluor: 1%

How did NC(=S)n1[nH]c(-c2ccc([N+](=O)[O-])cc2)c(N=Nc2ccccc2[N+](=O)[O-])c1=O do in these assays?
RECQ1 inh-1: inactive; BLM inh: -6%; APEX1 inh: 13%; RGS12 GoLoco inh: 4%; TRb SRC2 PPI: -5%; TexasRed fluor: -2%

How did O=[N+]([O-])c1ccc(COc2cccc(CNc3ccc(F)cc3)c2)cc1 do in these assays?
RECQ1 inh-1: -3%; BLM inh: -11%; APEX1 inh: 10%; RGS12 GoLoco inh: 0%; TRb SRC2 PPI: -1%; TexasRed fluor: 1%

How did COc1ccc([C@H]2CC(=O)c3c(O)cc(O)cc3O2)cc1O do in these assays?
RECQ1 inh-1: -8%; BLM inh: -11%; APEX1 inh: -3%; RGS12 GoLoco inh: 2%; TRb SRC2 PPI: -1%; TexasRed fluor: -2%

From PubChem
